Compound activity as filed in PubChem BioAssay.
Rows were chosen to be rich in hits. Some 3.4% of all compounds tested hit in one or more screens of this group.
PGC1a acetyl inh: inhibitors of PGC1a acetylation signal, primary screen, cell-based, U2OS, AlphaScreen, inhibitor mode | AlphaScreen anti-acetyl-lysine; with virally co-expressed GCN5 acetyltransferase | inhibition, % at 15.6 µM | 350,000 tested, 0.17% active;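 active = every replicate shows inhibition of at least 40%; inconclusive = mean inhibition at least 40% but some replicate below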;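 also: 0% = neutral control wells and 100% = positive control wells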
LGR2 antag: inhibitors of bursicon-induced LGR2 CRE-luciferase signal, primary screen, cell-based, HEK293, CRE-luciferase reporter, bursicon stimulation. Drosophila bursicon receptor LGR2 (rickets). bursicon-stimulated, 4 h. inhibition, % at 9.99 µM. 380,000 tested, 0.35% active. AID 720647, 2013;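 active = drop in luminescence signal, shown as inhibition above about 50% in the replicate tests, limit read from the data, passing the limit was not always enough; inconclusive = probably only some replicates passing the limit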;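 also: agonist challenge used bursicon conditioned medium at about half maximal strength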
PAX8 reporter: inhibitors of PAX8-driven TPO luciferase reporter, primary screen, RMG-I cells, single concentration; SteadyGlo, 24 h; inhibition, % at 12.6 µM; 360,000 tested, 1.2% active;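 active = mean replicate inhibition at least 60% with every replicate also reaching 60%; inconclusive = only one of the two criteria is met; inactive = mean below 60% and not all replicates reaching 60%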;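 also: luciferase light reporting Pax8 driven TPO promoter activity; plate controls were median of neutral control wells for no effect and mitoxantrone controls for full effect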
SIRT5 block: SIRT5 desuccinylase inhibitors, primary screen, biochemical, fluorescence imaging, single point, set 5. AID 652115, 2013. NAD-dependent protein deacylase sirtuin-5, mitochondrial (Homo sapiens), Q9NXA8. inhibition, % at 15 µM. 330,000 tested, 1.1% active. Purified SirT5, succinyl-peptide AMC, trypsin-coupled fluorescence; in the data active = inhibition above about 15%; inconclusive = no clear call, values can overlap the other calls
Target sequence (Q9NXA8 whole entry, looked up): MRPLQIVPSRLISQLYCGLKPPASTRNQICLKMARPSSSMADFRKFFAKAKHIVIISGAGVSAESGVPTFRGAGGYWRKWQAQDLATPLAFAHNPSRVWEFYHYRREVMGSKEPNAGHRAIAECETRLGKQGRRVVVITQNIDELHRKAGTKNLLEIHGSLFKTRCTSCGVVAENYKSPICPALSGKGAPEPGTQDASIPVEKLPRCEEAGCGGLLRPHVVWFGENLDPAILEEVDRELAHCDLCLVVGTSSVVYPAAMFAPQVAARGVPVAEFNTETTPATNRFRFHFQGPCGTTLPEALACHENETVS
EWS-Fli block: EWS/Fli-driven NR0B1 reporter inhibitors, primary screen, A673 cells, NR0B1 luciferase, luminescence, MLPCN library; viability-normalised; inhibition, % at 12.6 µM; 350,000 tested, 0.67% active;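 active = mean inhibition of at least 50% after viability correction, with every replicate also passing that limit; inconclusive = mean reaches 50% but only one of two replicates passes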;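 also: firefly luciferase signal divided by Alamar Blue viability fluorescence both relative to DMSO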
Ecoli rRNA inh: reduced GFP signal of wild-type E. coli, primary screen, bacterial rRNA inhibitor project, GFP/RFP fluorescence, OD600, single point; E. coli WT GFP vs humanized-ribosome RFP mutants, 24 h; active compounds read low; DMSO median 0, no signal -100; AID 720706, 2013; GFP signal change (wild-type ribosome), % (no concentration beside the values); 350,000 tested, 1.6% active;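 active = significant combined selectivity score with lowered wild-type GFP, culture density cut under 30%, mutant RFP and density less affected; inactive = any of these conditions unmet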
Numbers without * were called inactive; ? = inconclusive; . = not tested or not shown.

SMILES | PGC1a acetyl inh | LGR2 antag | PAX8 reporter | SIRT5 block | EWS-Fli block | Ecoli rRNA inh
CCCC(=O)N1CC2(CN(C(C)=O)C2)c2c(n(C)c3cc(OC)ccc23)[C@@H]1CO | . | . | . | . | . | 5
Cn1c(SCC(=O)NCC2CCCO2)nnc1-c1ccc(Cl)cc1 (stereo not given) | 4 | 6 | 2 | 19* | -1 | 6
CC(C)NC(=O)Nc1ccc2c(c1)C(=O)N(C)[C@@H]1CC[C@H](CC(=O)NCC(F)(F)F)O[C@H]1CO2 | 2 | 14 | 18 | . | -1 | 0
C[C@@H]1CN([C@H](C)CO)C(=O)c2cc(NC(=O)Nc3ccccc3)ccc2O[C@@H](C)CCCCO[C@@H]1CN(C)Cc1ccc(Cl)c(Cl)c1 | -9 | -16 | 86* | 4 | 9 | -4
C[C@@H]1CCCCO[C@H](CN(C)Cc2ccc(Cl)c(Cl)c2)[C@@H](C)CN([C@@H](C)CO)C(=O)c2cc(NC(=O)Nc3ccc(F)cc3)ccc2O1 | -10 | 13 | 89* | -2 | 3 | 2
O=C(NCc1cccnc1)c1ccc(COc2ccccc2Cl)o1 | -29 | 3 | 37 | 0 | 12 | -24
COc1ccc2cc(CNCCOCCOCCNCc3ccc4cc(OC)ccc4c3)ccc2c1 | . | 103* | 117* | -2 | 56* | -50
COC(=O)c1ccc2nc(NC(=O)C(C)(C)C)sc2c1 | 1 | 64* | 13 | -3 | 54* | -2
CCCC(=O)N1CCCC(c2cc(C(=O)Nc3ccccc3)no2)C1 (stereo not given) | -6 | 82* | 48 | -1 | 14 | 8
COc1ccc([Si](C)(C)[C@H]2[C@H](CCn3cc(CCO)nn3)O[C@@]3(C(=O)N(Cc4cccc(N5CCOC5=O)c4)c4ccccc43)[C@@H]2C)cc1 | 20 | . | 83* | 12 | -1 | .
Cc1csc(NC(=O)C(C)Oc2ccc(Br)cc2)n1 (stereo not given) | 0 | 10 | 106* | 7 | -7 | -4
O=C(Nc1cccc2ccccc12)OCc1ccccc1 | 18 | -44 | -129 | -4 | -100 | 9
COc1ccc(S(=O)(=O)N(CCc2ccccc2)CC(=O)NCCCO)cc1 | -10 | . | . | . | . | .
COc1cccc(C#Cc2ccc([C@H]3[C@H](CO)N4C(=O)CN(C(C)=O)C[C@@H]34)cc2)c1 | -13 | -3 | . | 0 | . | 3
Cc1ccc(S(=O)(=O)Nc2cccc3c2O[C@H](CN(C)S(=O)(=O)c2ccccc2)[C@@H](C)CN([C@H](C)CO)C3=O)cc1 | 4 | -3 | -17 | -2 | -14 | 1
CC(=O)N1[C@H](C(=O)N2CCc3ccccc3C2)[C@@H](CO)[C@@H]2Cn3c(ccc(-c4cccnc4)c3=O)[C@@H]21 | -14 | -12 | -8 | -27 | -1 | 8
COc1ccc(OCc2cc(C(=O)N3CCSCC3)no2)c(Cl)c1 | 7 | -60 | -219 | 2 | . | -29*
C[C@@H]1CCCCO[C@H](CN(C)C)[C@@H](C)CN([C@@H](C)CO)C(=O)c2cc(NS(=O)(=O)c3cccs3)ccc2O1 | 8 | 2 | 18 | -1 | -8 | 0
Cc1c(C(=O)Cc2ccccc2)n(C)c2ccccc12 | 17 | -20 | -6 | -1 | -26 | -26*
CN(C)CCCNC(=O)C[C@@H]1CC[C@H]2[C@@H](COC[C@@H](O)CN2CC2CCCCC2)O1 | 6 | 1 | . | -1 | 18 | -2
CCCC(=O)N1CC2(CN[C@H](CO)c3c2c2ccc(OC)cc2n3C)C1 | 3 | 7 | . | . | 1 | 1
O=C(N/N=C/C(Cl)=C/c1ccccc1)c1ccncc1 | -5 | -10 | -33 | -2 | -1 | 8
COc1ccc2c(c1)C(CC(C)=O)N(c1ccc(-c3cnc(OC)nc3)cc1)C(c1ccsc1)=C2 (stereo not given) | . | -19 | 12 | -5 | 15 | 5
CCOC(=O)Oc1c(OC)cc(C(=O)O[C@@H]2C[C@@H]3CN4CCc5c([nH]c6cc(OC)ccc56)[C@H]4C[C@@H]3[C@H](C(=O)OC)[C@H]2OC)cc1OC | -13 | 0 | 75* | -7 | 10 | .
Cc1cc2ccccn2c1C(=O)c1cc([N+](=O)[O-])cc([N+](=O)[O-])c1 | 9 | 11 | 24 | -5 | 14 | 14
SMILES | PGC1a acetyl inh | LGR2 antag | PAX8 reporter | SIRT5 block | EWS-Fli block | Ecoli rRNA inh
CC1=NN(c2ccc(Cl)c(C(=O)O)c2)C(=O)C1 | . | . | 3 | -2 | 4 | .
CN(C)CCCNC(=O)C[C@H]1CC[C@@H]2[C@@H](COc3ccc(NC(=O)c4ccc5c(c4)OCO5)cc3C(=O)N2C)O1 | 5 | -6 | -66 | -6 | -53 | 0
COc1ccc(OC)c(C(=O)/C=C/c2cccnc2)c1 | . | 7 | 72* | -1 | 32 | 6
C[C@@H]1COCn2nncc2CC[C@@H](Cc2ccc(Cl)cc2)C(=O)N1 | . | . | . | . | . | 5
CCCOc1ccc(F)cc1-c1cc(C(=O)Nc2cc(OC)c(OC)c(OC)c2)[nH]n1 | -34 | 51* | 36 | . | 22 | -14
Cc1nnn(C23C[C@@H]4C[C@@H](CC(C(=O)N5CCN(c6ccccc6)CC5)(C4)C2)C3)n1 | -1 | . | 4 | -5 | 9 | -31*
O=C(NCc1ccco1)C1CCN(C(=O)c2cc3sccc3n2Cc2ccc(F)cc2)CC1 | 3 | 8 | . | 1 | 8 | -29*
COc1cc(C2c3[nH]c4ccccc4c3CC3COC(=O)N32)cc(OC)c1O (stereo not given) | -4 | -3 | . | 2 | 64* | -5
